Test results reported in PubChem BioAssay AID1159580 (chemical genetic matrix, 2015).
Values joined by “and” are separate entries in the source; they are usually repeats but may differ in a detail not shown here. Equal entries are not always repeated. The whole screen tested about 5,500 compounds, of which about 2,000 (36%) were called active. About 18% were inconclusive and are not listed. Rule as the data show it: active = normalized growth mostly below about 0.91 (no sharp cut-off); inconclusive = no clear call, values can overlap the other calls; inactive = mostly above about 0.92. Some of the results follow.

Assay: chemical genetic growth profiling, strain panel (AID 1159580);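 also: tested at 20 µM; growth read once vehicle control cultures reached saturation at 30 °C; 1 = growth at the plate median or of vehicle wells; lower values mean less growth of the strain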
Settings: S. cerevisiae deletion strains, growth OD

Measured: normalized growth

COc1ccc(C(=O)CC(=O)c2ccc(C(C)(C)C)cc2)cc1
inactive: locus YAL013W, strain DEP1, active compounds read low 0.998 | locus YAL021C, strain ccr4, active compounds read low 0.999 | locus YAL026C, strain drs2, active compounds read low 0.996 | locus YAL030W, strain snc1, active compounds read low 0.993 | locus YBL061C, strain skt5, active compounds read low 0.99 | locus YBR009C, strain hhf1, active compounds read low 0.976 | locus YBR021W, strain FUR4, active compounds read low 0.979 | locus YBR023C, strain chs3, active compounds read low 0.987 | locus YBR171W, strain sec66, active compounds read low 1.03 | locus YBR229C, strain ROT2, active compounds read low 0.997 | locus YBR231C, strain swc5, active compounds read low 0.997 | locus YBR279W, strain paf1, active compounds read low 0.991 | locus YCL011C, strain gbp2, active compounds read low 0.995 | locus YCL016C, strain dcc1, active compounds read low 0.984 | locus YCL029C, strain bik1, active compounds read low 1.01 | locus YCL069W, strain vba3, active compounds read low 0.993 | locus YCR088W, strain abp1, active compounds read low 0.99 | locus YDL005C, strain med2, active compounds read low 0.983 | locus YDL035C, strain GPR1, active compounds read low 0.954 | locus YDL040C, strain nat1, active compounds read low 0.98 | locus YDL074C, strain BRE1, active compounds read low 0.933 | locus YDL101C, strain DUN1, active compounds read low 0.99 | locus YDL134C, strain PPH21, active compounds read low 1.01 | locus YDL185W, strain tfp1, active compounds read low 1 | locus YDL192W, strain arf1, active compounds read low 1 | locus YDR001C, strain nth1, active compounds read low 0.995 | locus YDR069C, strain doa4, active compounds read low 0.989 | locus YDR101C, strain arx1, active compounds read low 1 | locus YDR137W, strain rgp1, active compounds read low 0.918 | locus YDR150W, strain NUM1, active compounds read low 0.999 | locus YDR159W, strain sac3, active compounds read low 1.01 | locus YDR162C, strain NBP2, active compounds read low 0.851 | locus YDR195W, strain ref2 1.01 | locus YDR297W, strain sur2, active compounds read low 1 | locus YDR318W, strain mcm21, active compounds read low 0.994 | locus YDR334W, strain swr1, active compounds read low 1.02 | locus YDR335W, strain msn5, active compounds read low 1 | locus YDR388W, active compounds read low 1.01 | locus YDR392W, strain spt3, active compounds read low 1.02 | locus YDR502C, strain sam2, active compounds read low 1.01 | locus YEL003W, strain gim4, active compounds read low 0.992 | locus YEL037C, strain rad23, active compounds read low 0.992 | locus YEL061C, strain CIN8 (second series), active compounds read low 0.976 | locus YEL061C, strain CIN8, active compounds read low 0.96 | locus YER015W, strain faa2, active compounds read low 0.997 | locus YER016W, strain bim1, active compounds read low 0.983 | locus YER110C, active compounds read low 1.01 | locus YER111C, strain swi4, active compounds read low 0.995 | locus YER155C, strain BEM2 (second series), active compounds read low 1.01 | locus YER155C, strain BEM2, active compounds read low 0.94 | locus YER167W, strain BCK2, active compounds read low 0.987 | locus YFR010W, strain ubp6, active compounds read low 1 | locus YGL078C, strain dbp3, active compounds read low 0.996 | locus YGL086W, strain mad1, active compounds read low 0.991 | locus YGL167C, strain pmr1, active compounds read low 0.982 | locus YGL173C, strain kem1, active compounds read low 0.989 | locus YGL227W, strain vid30, active compounds read low 0.982 | locus YGL240W, strain doc1, active compounds read low 0.986 | locus YGL248W, strain PDE1, active compounds read low 0.986 | locus YGL253W, strain hxk2, active compounds read low 0.99 | locus YGR078C, strain PAC10, active compounds read low 0.931 | locus YGR135W, strain pre9, active compounds read low 0.997 | locus YGR229C, strain SMI1, active compounds read low 0.83 | locus YGR252W, strain gcn5, active compounds read low 1.02 | locus YHR013C, strain ard1, active compounds read low 0.945 | locus YHR027C, strain rpn1, active compounds read low 0.992 | locus YHR030C, strain SLT2, active compounds read low 0.929 and 0.981 | locus YHR079C, strain IRE1 (second series), active compounds read low 1 | locus YHR079C, strain IRE1, active compounds read low 0.984 | locus YHR094C, strain hxt1, active compounds read low 1 | locus YHR129C, strain ARP1, active compounds read low 1 | locus YHR142W, strain chs7, active compounds read low 0.956 | locus YHR200W, strain rpn10, active compounds read low 1 | locus YIL066C, strain RNR3, active compounds read low 0.992 | locus YIL073C, strain SPO22, active compounds read low 0.872 | locus YIL125W, strain kgd1, active compounds read low 0.993 | locus YIR030C, strain dcg1, active compounds read low 0.998 | locus YJL092W, strain hpr5, active compounds read low 0.993 | locus YJL095W, strain BCK1 (second series), active compounds read low 0.967 | locus YJL095W, strain BCK1, active compounds read low 0.958 and 0.995 | locus YJL115W, strain asf1, active compounds read low 1.01 | locus YJL129C, strain trk1, active compounds read low 0.918 | locus YJL134W, strain LCB3, active compounds read low 1 | locus YJL154C, strain vps35, active compounds read low 0.993 | locus YJL166W, strain qcr8, active compounds read low 0.976 | locus YJL168C, strain set2, active compounds read low 1 | locus YJL187C, strain SWE1 (second series), active compounds read low 1.01 | locus YJL187C, strain SWE1, active compounds read low 1 | locus YJR043C, strain POL32, active compounds read low 1 | locus YJR066W, strain TOR1, active compounds read low 0.97
active: locus YJL164C, strain tpk1, active compounds read low 0.913
